Screens from PubChem.
Only some compounds are listed: those with a hit (about 1.3% of all), similar ones and a draw of the others.
Rango complex inh = qHTS Assay for Inhibitors of Rango (Ran-regulated importin-beta cargo) - Importin beta complex formation; AID 540263, 2011; Rango CFP/YFP FRET sensor + importin beta, 45 min; Potency, µM (titrated, usually from 92.2 µM); 340,000 tested, 0.031% active; Importin subunit beta-1 (Homo sapiens), Q14974; also: nearly all actives have a fitted effect of over 15% in size
Target sequence (Q14974 whole entry, looked up): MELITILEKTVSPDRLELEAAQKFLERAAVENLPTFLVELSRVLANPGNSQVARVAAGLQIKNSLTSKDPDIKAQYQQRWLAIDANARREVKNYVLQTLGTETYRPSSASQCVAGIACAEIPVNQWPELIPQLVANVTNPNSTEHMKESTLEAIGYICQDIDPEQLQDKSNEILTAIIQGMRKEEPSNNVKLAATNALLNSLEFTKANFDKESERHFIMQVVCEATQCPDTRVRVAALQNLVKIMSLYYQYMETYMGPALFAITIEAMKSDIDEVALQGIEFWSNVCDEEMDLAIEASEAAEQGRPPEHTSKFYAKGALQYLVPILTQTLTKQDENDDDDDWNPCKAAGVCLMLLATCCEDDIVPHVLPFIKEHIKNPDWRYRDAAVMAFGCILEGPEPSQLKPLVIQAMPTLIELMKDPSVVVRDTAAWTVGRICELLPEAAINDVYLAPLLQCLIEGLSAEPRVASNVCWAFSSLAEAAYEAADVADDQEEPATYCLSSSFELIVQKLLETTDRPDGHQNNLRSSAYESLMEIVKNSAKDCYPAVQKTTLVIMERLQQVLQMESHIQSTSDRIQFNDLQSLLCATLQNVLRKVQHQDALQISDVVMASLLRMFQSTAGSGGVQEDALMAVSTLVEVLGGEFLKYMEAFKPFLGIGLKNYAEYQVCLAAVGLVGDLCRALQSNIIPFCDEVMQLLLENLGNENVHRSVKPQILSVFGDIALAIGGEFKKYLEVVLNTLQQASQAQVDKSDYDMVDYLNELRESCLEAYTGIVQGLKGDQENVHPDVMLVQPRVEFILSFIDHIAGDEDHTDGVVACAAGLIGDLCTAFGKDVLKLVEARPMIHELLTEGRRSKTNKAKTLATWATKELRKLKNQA
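Inhibition scored from the CFP 486 nm/YFP 530 nm FRET ratio 45 min after adding 0.125 microM importin beta to 50 nM Rango biosensor preincubated 5 min with compound (room temperature, PBS with DTT, Tween-20, BSA). No-importin wells as positive control.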
hERG WT inh = qHTS for Inhibitors of KCHN2 3.1: Wildtype qHTS; activity change, % at 1.84 µM; U2OS, BacMam KCNH2, thallium flux FluxOr; hits give low values; AID 720551, 2013; 340,000 tested, 0.37% active; Voltage-gated inwardly rectifying potassium channel KCNH2 (Homo sapiens), Q12809;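 active = maximum activity change below -70%; inconclusive = maximum activity change between -70% and -50%; inactive = maximum activity change above -50%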
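U2OS cells were transduced with wild-type KCNH2 virus (2.03 x 10^8 / mL) for 4 h at room temperature, then cultured overnight at 37 C. Thallium flux was read with FluxOr dye. Rate constants were normalized to DMSO controls.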
Rango dissoc inh = qHTS Assay for Inhibitors of RanGTP induced Rango (Ran-regulated importin-beta cargo) - Importin beta complex dissociation | 340,000 tested, 0.071% active | Potency, µM (doses to about 46.1 µM) | Biochemical FRET Rango-importin beta, RanGTP-induced dissociation; also: nearly all actives have a fitted effect of over 45% in size
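Rango FRET biosensor (snurportin-1 IBB flanked by N-terminal EYFP and C-terminal CFP10) at 0.1 uM, with 0.25 uM importin beta in PBS, 1mM DTT, 0.02% Tween-20, 0.1% BSA. 0.6 uM Ran, 2mM GTP and 0.2 uM RCC1 were then added for 45 min at room temperature. Inhibition read as loss of FRET rise.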
KCNH2 3.1 block = qHTS for Inhibitors of KCHN2 3.1: Mutant qHTS | 340,000 tested, 0.95% active | activity change, % (tested at about 1.8 µM) | U2OS KCNH2 3.1, thallium flux FluxOr; hits give low values | Potassium voltage-gated channel subfamily H member 2, brain isoform KCNH2 3.1 (human);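 active = maximum activity change below -70%; inconclusive = maximum activity change from -70% to -50%; inactive = maximum activity change above -50%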;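 also: thallium influx rate constant from kinetic fluorescence after stimulation buffer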
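Thallium flux read-out: FluxOr dye with Red40 quencher in HBSS/HEPES, 45 min at RT. Rate constants from kinetic reads were normalized to positive and negative DMSO controls. Cells: U2OS virally expressing the 3.1 isoform.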
A number is an active result; . = inactive; ? = inconclusive; / = no result shown. Unless noted, calls follow the shape of the full dose curve.

SMILES	Rango complex inh	hERG WT inh	Rango dissoc inh	KCNH2 3.1 block
CC(=O)Nc1ccc(S(=O)(=O)N2CCc3ccccc3C2)cc1	.	.	.	.
COc1ccc(NC(=O)c2cc3sccc3n2Cc2ccc(F)cc2)cc1OC	.	-249	.	.
CCc1ccc(CN(C)C(=O)CC2C(=O)NCCN2Cc2ccoc2)cc1 (centres undefined)	.	.	.	-84.7
Cc1ccccc1NCC(=O)N/N=C/c1ccc([N+](=O)[O-])cc1	.	.	.	-112
CN1CCC(=O)N([C@H](CSc2ccccc2)c2ccccc2)CC1	.	.	.	-124
COc1ccc(Cl)cc1NC(=O)CN(C)C(C)C(=O)NC(=O)NC1CCCCC1 (centres undefined)	.	.	.	.
CCOC(=O)C1CCN(S(=O)(=O)c2ccc(OC)c(C(=O)N3CCCCC3)c2)CC1	.	.	.	.
Cc1nn(-c2ccccc2)c2nc3c(cc12)C(=O)CCC3	.	.	.	.
CC1(C(=O)O)CCC(C(=O)Nc2ccc(OC(F)(F)Cl)cc2)C1(C)C (centres undefined)	.	/	.	.
CC(NC(=O)OC(C)(C)C)C(=O)Oc1ccc2ccc(=O)oc2c1 (centres undefined)	?	.	?	.
OCCC1CN(Cc2cccn2-c2nccs2)CCN1Cc1ccc(F)c(F)c1 (centres undefined)	.	.	.	-85
O=C(NC1CCCCC1)c1cccc2c1C(=O)c1ccc(-c3ccc(OC(F)(F)F)cc3)cc1S2(=O)=O	.	.	.	-129.2
N=c1sccn1CC(=O)N1N=C(c2ccc(Cl)cc2)CC1c1ccco1 (centres undefined)	.	.	.	-86
CCCC(=O)Nc1ccc(Nc2ccccc2)cc1	.	-71	.	.
CCOCCCN(C)C1CCN(C(=O)c2oc3ccccc3c2NC(=O)c2ccc([N+](=O)[O-])cc2)CC1	.	-121.8	.	-81.9
CCOC(=O)c1sc(N(Cc2ccccc2)C(=O)COC(=O)c2cnccn2)nc1C	.	.	.	-92
CC1=NOC(=O)/C1=C/c1ccc2c(c1)OCO2	.	.	.	.
Cc1[nH]c(=O)[nH]c(=O)c1C=CC(=O)NC(CO)CS(=O)Cc1ccccc1 (centres undefined)	/	.	/	.
O=C(NCCc1ccccc1)C(c1ccccc1F)N(C(=O)c1csnn1)C1CC1 (centres undefined)	.	.	.	-86
CC1CN(C(=O)Cn2cc(S(=O)(=O)CC(=O)N3CCOCC3)c3ccccc32)CC(C)O1 (centres undefined)	.	.	.	.
COc1ccc(C2C=C(C)Nc3nc(SC)nn32)cc1 (centres undefined)	?	.	18µM	.
CCN1CCN(S(=O)(=O)c2ccc(Cl)c(C(=O)N(C)Cc3ccco3)c2)CC1	.	.	.	.
COc1ccc(SC[C@H](CC(C)C)N2CCN(CCc3ccccc3)CCC2=O)cc1	?	-75	.	-106
CC(C)NC(=S)N(C)C1(c2ccccc2Cl)CCCCC1=O (centres undefined)	.	.	?	-93.2
CSC1=NC2(CC(c3ccccc3)Oc3cc(O)ccc32)CC(C)(C)N1 (centres undefined)	.	?	.	-94
SMILES	Rango complex inh	hERG WT inh	Rango dissoc inh	KCNH2 3.1 block
Cc1ccc(S(=O)(=O)N2CCC(C(=O)NNC(=O)c3ccccc3)CC2)cc1	.	.	.	-115
Cc1ccc(C23CC4CC(CC(C(=O)NC(C)C)(C4)C2)C3)cc1	.	.	.	.
CCN1CCC(O)(C(C(=O)OC)c2ccccc2)CC1 (centres undefined)	.	.	.	.
COc1ccc(/C=N\NC(=O)c2cc(O)c(O)c(O)c2)cc1CN1CCN(c2ccc(F)cc2)CC1	.	.	.	.
CN(Cc1ccc(C#CCCO)cc1)CC1CCCN(CCc2ccc(Cl)cc2)C1 (centres undefined)	.	.	.	.
CC(C)CCC(CCNCc1ccccn1)c1ccc(Cl)cc1 (centres undefined)	.	.	.	-90.7
CCSC1=N/C(=C\c2ccc3c(c2)OCO3)C(=O)S1	?	.	16.4µM	.
C/C(=N\NC(=O)c1ccc(Cn2cc(Br)cn2)o1)c1ccc(NC(=O)c2ccoc2C)cc1	.	.	.	/
NC(=O)CC(NC(=O)c1ccccc1)c1ccc(N2CCN(c3ccccn3)CC2)c([N+](=O)[O-])c1 (centres undefined)	.	.	.	-130
Cn1c(CCN2CCN(c3ccccn3)CC2)nc2cc(NS(=O)(=O)c3ccccc3)ccc21	.	.	.	-76
COc1ccc(OC(C)C(=O)N(C)Cc2nc(-c3ccc(OC)cc3)no2)cc1 (centres undefined)	.	.	.	.
CCN(Cc1ccc(OC)c(COC)c1)CC1CCCN(CCc2cccc(F)c2)C1 (centres undefined)	.	.	.	-72
O=C(NCCCn1ccnc1)Nc1ccc(Cl)cc1	?	.	.	-71
Cc1ccc2c(c1)-c1cc(C)nn1C(c1sccc1C)N2 (centres undefined)	?	-155	.	.
O=[N+]([O-])c1ccc(/C=N/Nc2nc(-c3ccccc3)c3cc(Br)ccc3n2)o1	.	.	.	-101
C=CCN1C(=O)c2ccc(C(=O)N(CC(C)C)c3c(N)n(CCCC)c(=O)[nH]c3=O)cc2C1=O	.	.	.	-147.2
O=[N+]([O-])c1ccc(-c2ccc(S(=O)(=O)NCCN3CCCC3)cc2)cc1	.	.	.	-90
COc1cc2oc3ccccc3c2cc1N(CC(=O)N(C)C)S(=O)(=O)c1ccccc1	.	.	.	-84.2
COc1ccc(CN2CCNC(=O)C2CC(=O)NCC2CCOCC2)cc1C (centres undefined)	.	.	.	.
COc1ccc(/C=C/CN2CCN(Cc3cccc(OC)c3)C(CCO)C2)cc1 (centres undefined)	.	.	.	.
COc1ccc(CCNC(=O)c2c(Cl)ccc(Cl)c2OC)cc1OC	.	.	.	-96.5
Cc1ccc2nc(N/N=C\c3ccc([N+](=O)[O-])o3)nc(-c3ccccc3)c2c1	.	.	.	-97
O=C(c1cc2sccc2n1Cc1ccc(F)cc1)N1CCN(c2nc3ccccc3s2)CC1	.	.	.	-90
CC(C)OCCCNc1ccc(N2C(=O)CCCC2=O)cc1[N+](=O)[O-]	.	.	.	.
